The values that follow come from PubChem BioAssay AID2284108 (EPA ToxCast).

Calls of active or inactive are those of the source. The calls were made as follows: active = hit-call score of the fitted dose curve at least 0.9, where 1 is the maximum; inactive = score below 0.9.

human Src Tyrosine Kinase, SRC (gene 6714), sequence (P12931 whole entry, looked up): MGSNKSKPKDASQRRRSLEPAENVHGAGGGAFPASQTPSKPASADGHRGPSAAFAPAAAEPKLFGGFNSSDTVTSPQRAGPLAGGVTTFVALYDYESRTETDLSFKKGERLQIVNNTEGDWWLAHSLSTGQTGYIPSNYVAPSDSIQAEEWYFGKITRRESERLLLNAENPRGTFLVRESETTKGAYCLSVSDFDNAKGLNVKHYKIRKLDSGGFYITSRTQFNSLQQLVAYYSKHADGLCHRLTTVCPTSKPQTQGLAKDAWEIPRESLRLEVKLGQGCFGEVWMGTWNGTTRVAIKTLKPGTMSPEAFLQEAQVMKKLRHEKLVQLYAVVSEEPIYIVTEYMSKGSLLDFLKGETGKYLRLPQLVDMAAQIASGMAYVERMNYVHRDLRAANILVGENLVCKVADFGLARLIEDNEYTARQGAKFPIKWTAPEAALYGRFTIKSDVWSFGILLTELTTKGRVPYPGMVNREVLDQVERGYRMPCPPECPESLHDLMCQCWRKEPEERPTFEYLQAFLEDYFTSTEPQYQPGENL

This assay addresses human Src Tyrosine Kinase, SRC (gene 6714) (UniProt P12931). The assay is described as follows: ERF_FR_ENZ_hSRC: Eurofins (ERF) Enzymatic Radiometric [Km ATP] KinaseProfiler LeadHunter Assay for human Src Tyrosine Kinase. The procedure:
ERF_FR_ENZ_hSRC is a biochemical, single-readout assay that uses extracted gene-proteins in a cell-free assay. Measurements were taken 0.16 hour after chemical dosing in a 96-well plate. See Src Human TK Kinase Enzymatic LANCE Assay [Km ATP], Cerep.ERF_FR_ENZ_hSRC is an assay component calculated from the ERF_FR_ENZ_hSRC assay. It is designed to measure enzyme activity using a type of enzyme reporter as detected by fluorescence intensity with LANCE technology.Data from the assay component ERF_FR_ENZ_hSRC was analyzed at the assay endpoint, ERF_FR_ENZ_hSRC, in the positive analysis fitting direction relative to DMSO as the negative control and baseline of activity. Using a type of enzyme reporter, loss-of-signal activity can be used to understand changes in enzymatic activity as they relate to gene SRC. To generalize the intended target to other relatable targets, this assay endpoint is annotated to the kinase intended target family, where the subfamily is non-receptor tyrosine kinase.
c-Src (h) is incubated with 8 mM MOPS pH 7.0, 0.2 mM EDTA, 250 uM […] (Cdc2 peptide), 10 mM MgAcetate and [gamma-33P]-ATP (specific activity and concentration as required). The reaction is initiated by the addition of the Mg/ATP mix. After incubation for 40 minutes at room temperature, the reaction is stopped by the addition of phosphoric acid to a concentration of 0.5%. […]
For the molecule `O=C(/C=C/c1ccc(O)cc1)CC(=O)/C=C/c1ccc(O)cc1`, the outcome was inactive.
